Consider ten molecules from PubChem BioAssay (NCI).

About 83,000 compounds went through this panel and 20% of them were active in at least one assay; those are over-represented in the sample as a whole.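 Percent growth is the endpoint: 0 to 100 indicates growth inhibition (40 means 60% inhibition), 0 means no net growth, and negative values indicate cell death.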 Unmarked numbers belong to inactive results. The source made the active and inactive calls. The calls were made as follows: active = growth percent below 10; inactive = the rest.

What all share (assay): NCI-60 one-dose screen, 48 h (100 = growth as untreated, 0 = no growth, -100 = all killed)
For one experiment, the system named is EKVX NSCLC. The following applies: 10 µM unless noted.
Another experiment concerns SN12C renal. The following applies: 10 µM unless noted.
Another experiment has as its system UO-31 renal. Conditions: 10 µM unless noted.
A further experiment deals with TK-10 renal. Conditions: 10 µM unless noted.
A further experiment relates to ACHN renal. Conditions: 10 µM unless noted.
The test system of a further experiment is CAKI-1 renal. Conditions: 10 µM unless noted.
A further experiment relates to A498 renal. Conditions: 10 µM.
In another experiment the test system is HL-60(TB) leukemia. Conditions: 10 µM unless noted.
The subject of a further experiment is CCRF-CEM leukemia. The following applies: 10 µM unless noted.
In the next experiment the test system is MOLT-4 leukemia. Conditions: 10 µM unless noted.
For the next experiment, the system named is SR leukemia. Conditions: 10 µM unless noted.
A further experiment relates to RPMI-8226 leukemia. The following applies: 10 µM unless noted.
Another experiment has as its system OVCAR-8 ovarian. Conditions: 10 µM unless noted.
In another experiment the test system is OVCAR-5 ovarian. The following applies: 10 µM unless noted.
The subject of the next experiment is OVCAR-4 ovarian. Conditions: 10 µM unless noted.
The subject of another experiment is SK-OV-3 ovarian. Conditions: 10 µM unless noted.
Another experiment concerns IGROV1 ovarian. Conditions: 10 µM unless noted.
For the next experiment, the system named is OVCAR-3 ovarian. Conditions: 10 µM unless noted.
Another experiment has as its system HS 578T breast. The following applies: 10 µM unless noted.
Another experiment concerns SK-MEL-2 melanoma. Conditions: 10 µM unless noted.

As to `COC1OC(CO)C(O)C(O)[CH]1[Hg][O]C(C)=O` (centres undefined), the growth is 111% with EKVX NSCLC; 88.5% with SN12C renal; 101% in the experiment with UO-31 renal; 111% in the experiment on TK-10 renal; 98.5% in the experiment with ACHN renal; 101% with CAKI-1 renal. Also, the growth in the experiment with A498 renal was 106%; in the experiment on HL-60(TB) leukemia, 94.6%; in the experiment with CCRF-CEM leukemia, 96.1%; in the experiment on MOLT-4 leukemia, 91.1%; in the experiment with SR leukemia, 64.3%; with RPMI-8226 leukemia, 104%. The growth was 103% with OVCAR-8 ovarian; 102% with OVCAR-5 ovarian; 95.6% in the experiment with OVCAR-4 ovarian; 117% with SK-OV-3 ovarian; 86.9% with IGROV1 ovarian; 75.9% in the experiment with OVCAR-3 ovarian. Besides, the growth with HS 578T breast is 89.8%.

Take `CCCCCC1(CCBr)C(=O)NC(=O)NC1=O`: the growth is 105% with SK-MEL-2 melanoma; 107% in the experiment with SN12C renal; 86.7% in the experiment with UO-31 renal; 111% in the experiment with TK-10 renal; 102% in the experiment with ACHN renal; 88.4% in the experiment with A498 renal. The growth in the experiment on CCRF-CEM leukemia was 102%; in the experiment with MOLT-4 leukemia, 104%; in the experiment with SR leukemia, 94.7%; in the experiment with OVCAR-8 ovarian it was 97.3%; in the experiment on OVCAR-5 ovarian, 96.6%; in the experiment on OVCAR-4 ovarian, 111%. In addition, the growth is 99.1% in the experiment with SK-OV-3 ovarian, 112% in the experiment with IGROV1 ovarian and 104% with OVCAR-3 ovarian.

On to `O=[As](O)(O)c1ccccc1[As](=O)(O)O`, for which the growth was 110% in the experiment with EKVX NSCLC; 110% in the experiment on SN12C renal; 78.8% with UO-31 renal; 119% in the experiment on TK-10 renal; 91.1% in the experiment on ACHN renal; 94.5% in the experiment with CAKI-1 renal. Besides, the growth in the experiment on A498 renal is 102%; in the experiment on CCRF-CEM leukemia it was 110%; in the experiment on SR leukemia, 91.3%; in the experiment on RPMI-8226 leukemia, 109%; in the experiment with OVCAR-8 ovarian, 99.7%; in the experiment on OVCAR-5 ovarian it was 92.6%. For the same molecule, the growth in the experiment with SK-OV-3 ovarian is 111%; in the experiment on IGROV1 ovarian it was 135%; with OVCAR-3 ovarian, 103%.

For `O=C1CCC2(O)[C@@H]3Cc4ccc(O)c5c4[C@]2(CCN3Cc2ccoc2)C1O5` (some centres undefined), the growth with SK-MEL-2 melanoma was 106%; with SN12C renal, 97.9%; in the experiment with TK-10 renal, 102%; in the experiment on ACHN renal it was 98%; in the experiment with CAKI-1 renal it was 99.3%; with A498 renal it was 108%. The growth in the experiment with HL-60(TB) leukemia was 95%; with CCRF-CEM leukemia, 98.5%; in the experiment with MOLT-4 leukemia, 101%; with SR leukemia it was 95.4%; with RPMI-8226 leukemia, 101%; with OVCAR-8 ovarian it was 102%. Further, the growth in the experiment with OVCAR-5 ovarian is 98.7%; in the experiment with OVCAR-4 ovarian it was 105%; in the experiment with SK-OV-3 ovarian it was 105%; in the experiment with IGROV1 ovarian, 112%; in the experiment on OVCAR-3 ovarian it was 107%; in the experiment on HS 578T breast it was 105%.

With `COC(=O)C1CCC(NC(=O)c2csc([C@@H](C[C@H](C(C)C)N(C)C(=O)[C@@H](NC(=O)[C@H]3CCCCN3C)C(C)C)OC(C)=O)n2)CC1` (some centres undefined), the growth is 28.6% in the experiment with SK-MEL-2 melanoma; 28.7% in the experiment on SN12C renal; 63.1% with TK-10 renal; 23.8% in the experiment on ACHN renal; -6.6% (active) with A498 renal; -21.8% (active) with HL-60(TB) leukemia. The growth with CCRF-CEM leukemia was 13%; in the experiment on MOLT-4 leukemia, 18.1%; in the experiment on SR leukemia it was 20.1%; in the experiment on RPMI-8226 leukemia it was 25.7%; in the experiment with OVCAR-8 ovarian, 19.3%; with OVCAR-5 ovarian, 53%. Further, the growth with OVCAR-4 ovarian is 45.3%; in the experiment with SK-OV-3 ovarian it was 20.8%; in the experiment with IGROV1 ovarian, 28.3%; in the experiment with OVCAR-3 ovarian, -37.6% (active); with HS 578T breast, 42.6%.

On to `Cc1cc(N(CCCl)CCCl)ccc1/C=N\NC(=O)c1ccncc1`, for which the growth with EKVX NSCLC was 94.3%; in the experiment with SN12C renal, 64.5%; in the experiment on UO-31 renal, 82.5%; in the experiment on TK-10 renal it was 93.1%; in the experiment on ACHN renal it was 73.9%; in the experiment on CAKI-1 renal, 33.2%. Besides, the growth in the experiment on A498 renal is -94.9% (active); in the experiment on HL-60(TB) leukemia, 53.4%; with CCRF-CEM leukemia, 68.2%; in the experiment on MOLT-4 leukemia it was 58.8%; in the experiment on SR leukemia, 47.9%; in the experiment with RPMI-8226 leukemia, 90.6%. The growth in the experiment on OVCAR-8 ovarian was 61.9%; in the experiment on OVCAR-5 ovarian it was 54.5%; in the experiment on OVCAR-4 ovarian, 89.1%; in the experiment with SK-OV-3 ovarian it was 95.4%; in the experiment with IGROV1 ovarian, 87%; in the experiment on OVCAR-3 ovarian, 90.8%. For the same molecule, the growth in the experiment on HS 578T breast is 109%.

As for `CC(=O)O[C@H]1CC[C@]2(C)[C@H]3CC[C@]4(C)[C@@H](OC(C)=O)CC[C@H]4[C@@H]3[C@@H](C)[C@]2(O)C1`, the growth with SK-MEL-2 melanoma was 99.1%; in the experiment on SN12C renal, 101%; in the experiment on TK-10 renal, 112%; in the experiment on ACHN renal, 112%; in the experiment on A498 renal it was 105%; in the experiment on CCRF-CEM leukemia, 93.1%. For the same molecule, the growth with MOLT-4 leukemia was 87.9%; in the experiment with SR leukemia, 96.1%; in the experiment on RPMI-8226 leukemia it was 100%; in the experiment on OVCAR-8 ovarian, 115%; with OVCAR-5 ovarian it was 108%; in the experiment with OVCAR-4 ovarian, 110%. The growth in the experiment on SK-OV-3 ovarian was 117%; with IGROV1 ovarian, 116%; with OVCAR-3 ovarian it was 127%; in the experiment with HS 578T breast, 110%.

Consider `COC1=CC(=O)O[C@@H](/C=C/c2ccc3c(c2)OCO3)C1`, for which the growth was 114% in the experiment with EKVX NSCLC; 100% with SN12C renal; 87.5% in the experiment on UO-31 renal; 102% in the experiment with TK-10 renal; 110% in the experiment with ACHN renal; 107% in the experiment on CAKI-1 renal. Besides, the growth is 59.2% in the experiment on A498 renal; 114% in the experiment with HL-60(TB) leukemia; 61.2% in the experiment with CCRF-CEM leukemia; 91% with MOLT-4 leukemia; 49.9% in the experiment on RPMI-8226 leukemia; 99.3% in the experiment with OVCAR-8 ovarian. Besides, the growth is 95.7% with OVCAR-5 ovarian; 112% in the experiment with OVCAR-4 ovarian; 110% with SK-OV-3 ovarian; 99.2% in the experiment with IGROV1 ovarian; 153% in the experiment on OVCAR-3 ovarian; 95.1% in the experiment with HS 578T breast.

For `Clc1ccc2nnnn2n1`, the growth is -12.1% (active) with SK-MEL-2 melanoma; 51.2% in the experiment on SN12C renal; 5.04% (active) with UO-31 renal; 37.5% with TK-10 renal; 43% in the experiment with ACHN renal; 78.7% in the experiment on A498 renal. Further, the growth in the experiment on HL-60(TB) leukemia is -25.8% (active); in the experiment on CCRF-CEM leukemia, 19.6%; in the experiment with MOLT-4 leukemia, 17.3%; in the experiment with RPMI-8226 leukemia, 5.38% (active); with OVCAR-8 ovarian, 74.1%; in the experiment on OVCAR-5 ovarian, 67.1%. The growth is 37.8% in the experiment on OVCAR-4 ovarian, 92% in the experiment on SK-OV-3 ovarian, -3.95% (active) in the experiment on OVCAR-3 ovarian and 89.6% in the experiment with HS 578T breast.

As for `COC(=O)[C@@]1(C)CC[C@]2(C)CC[C@]3(C)C4=CC=C5C(=CC(=O)C(O)=C5C)[C@]4(C)CC[C@@]3(C)[C@@H]2C1`, the growth with SK-MEL-2 melanoma is -87.6% (active); with SN12C renal, -88.2% (active); in the experiment on UO-31 renal, -99.4% (active); with TK-10 renal, -95.7% (active); in the experiment on ACHN renal, -100% (active); with A498 renal, -97.9% (active). For the same molecule, the growth in the experiment with CCRF-CEM leukemia is -41.2% (active); in the experiment with MOLT-4 leukemia, -43.3% (active); in the experiment on SR leukemia, -46.7% (active); in the experiment with RPMI-8226 leukemia, -26.7% (active); in the experiment with OVCAR-8 ovarian, -72.9% (active); in the experiment on OVCAR-5 ovarian it was -93.1% (active). The growth in the experiment with OVCAR-4 ovarian is -95% (active); in the experiment on SK-OV-3 ovarian, -97.6% (active); with OVCAR-3 ovarian, -92.1% (active); with HS 578T breast, -41.6% (active).
